# Screening results (PubChem)
# Yeast superoxide = reduction of superoxide in aged yeast, primary screen, HTS; hit rate 0.18% among 330,000; AID 2690, 2010; S. cerevisiae aged cells, superoxide DHE fluorescence; stronger effect = lower value; superoxide response (% of plate mean), % at 10 µM;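 active = superoxide response under a set limit, about three screen SD below normal, cut at about 65% in these data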;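 also: yeast aged for seven days with compound at 30 °C before DHE staining; 100% = average MFI of all compound-treated wells on the plate with controls excluded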
# Platelet DG rel = inhibitors of platelet dense granule secretion, primary screen, cell-based, MLPCN, human platelets; human platelet-rich plasma, SFLLRN dense granule ATP release, luminescence; inhibition, %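 (compounds screened at 7.5 µM in platelet-rich plasma)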; hit rate 0.22% among 300,000;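 active = mean replicate score, as percent of positive control, at or above 50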
# ABCB6 inh 2 = ABCB6 transporter inhibitors, primary screen, K562-ABCB6 cells, flow cytometry, MLPCN library | K562-ABCB6 porphyrin accumulation, 1 h; stronger effect = lower value | fluorescence ratio to DMSO, % at 10 µM | hit rate 0.19% among 360,000 | AID 602162, 2011;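 active = fluorescence ratio to DMSO below 75%, the collection mean minus 3 SD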;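 also: signal is porphyrin accumulated inside mitochondria; 100% equals median channel fluorescence of DMSO control wells; lower ratio means ABCB6 inhibition with less porphyrin fluorescence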
# VLA-4 inh = inhibition in human VLA-4 binding assay, primary screen, VLA-4 allosteric modulator project, MLPCN library, flow cytometry, VLA-4 expressing cells; hit rate 0.2% among 330,000; ligand binding flow cytometry; inhibition, % (about 7 µM as worked out from the volumes in the protocol); in the data active = inhibition above about 50%
# Target sequence (P13612 whole entry, looked up): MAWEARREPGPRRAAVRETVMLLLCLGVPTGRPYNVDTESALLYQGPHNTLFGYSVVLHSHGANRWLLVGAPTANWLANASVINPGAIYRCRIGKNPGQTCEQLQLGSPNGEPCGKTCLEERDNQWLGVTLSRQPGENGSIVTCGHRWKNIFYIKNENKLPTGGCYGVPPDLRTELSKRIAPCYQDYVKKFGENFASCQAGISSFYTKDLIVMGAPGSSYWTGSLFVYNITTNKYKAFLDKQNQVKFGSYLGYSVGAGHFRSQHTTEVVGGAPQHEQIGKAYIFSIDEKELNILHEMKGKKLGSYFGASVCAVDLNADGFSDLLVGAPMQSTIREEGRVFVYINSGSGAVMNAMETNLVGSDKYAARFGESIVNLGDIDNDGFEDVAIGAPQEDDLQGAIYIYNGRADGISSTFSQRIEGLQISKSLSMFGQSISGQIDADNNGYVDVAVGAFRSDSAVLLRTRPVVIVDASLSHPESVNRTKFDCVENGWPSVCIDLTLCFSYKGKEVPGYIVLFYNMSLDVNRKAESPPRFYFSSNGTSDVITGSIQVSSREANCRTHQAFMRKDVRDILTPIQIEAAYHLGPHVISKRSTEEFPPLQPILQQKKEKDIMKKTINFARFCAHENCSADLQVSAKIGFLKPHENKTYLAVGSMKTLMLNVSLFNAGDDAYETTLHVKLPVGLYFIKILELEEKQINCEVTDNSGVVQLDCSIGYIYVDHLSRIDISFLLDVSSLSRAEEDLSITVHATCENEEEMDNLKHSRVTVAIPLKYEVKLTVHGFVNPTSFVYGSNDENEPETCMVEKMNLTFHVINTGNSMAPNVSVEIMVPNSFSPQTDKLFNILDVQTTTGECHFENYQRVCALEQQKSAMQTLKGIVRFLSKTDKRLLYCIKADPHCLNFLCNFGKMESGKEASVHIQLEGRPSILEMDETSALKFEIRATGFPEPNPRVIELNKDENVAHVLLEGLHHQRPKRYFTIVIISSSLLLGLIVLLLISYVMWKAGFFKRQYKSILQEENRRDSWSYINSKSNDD
# SKN-1 block = suppressors of acrylamide-induced Pgst-4::GFP reporter in worms, primary screen, SKN-1 inhibitor project, whole organism, uHTS, GFP/RFP fluorescence ratio, strain VP596; AID 624304, 2012; C. elegans VP596 Pgst-4::GFP/RFP ratio, 24 h; inhibition, % at 21.8 µM; hit rate 0.49% among 360,000;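 active = interference check ratio from 0.5 to 1.5 plus GFP to RFP signal ratio inhibition reaching or exceeding a fixed threshold, cut at about 30% in these data, passing the limit was not always enough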
# VLA-4 mod pick = retest of VLA-4 allosteric modulators, confirmation, cell-based, cherry-picked plates, U937, HUTS-21 LIBS antibody | shares compounds with VLA-4 inh | U937 cells, HUTS-21 LIBS mAb binding, flow cytometry; LDV ligand present at threefold Kd | inhibition, % at 6.7 µM | hit rate 2% among 1,300 | AID 2813, 2010; in the data active = inhibition above about 40%;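 also: 0% = ligand without compound and 100% = no ligand background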
# * hit, by the source's call; nt = not tested or not shown; ! = repeats disagree. This is a sample that favours compounds with a hit; in the whole collection about 1.2% have one here.
SMILES,Yeast superoxide,Platelet DG rel,ABCB6 inh 2,VLA-4 inh,SKN-1 block,VLA-4 mod pick
CCCc1nc2ccccc2c(=O)n1/N=C/c1ccccc1O,102.5,0.0,99.0,90.6*,21.2,-0.2
CCCCC[C@@H]1C=C(C(=O)O)[C@H](c2ccc(F)cc2)N1S(=O)(=O)c1ccc(C)cc1,95.6,nt,104.0,-22.4,-3.3,0.0
COc1ccc(C(=O)c2cc([N+](=O)[O-])ccc2N2CCOCC2)cc1,86.3,-3.4,96.0,31.1,6.3,47.0*
CN(CC(=O)Nc1ccc(F)cc1)C(=O)COC(=O)c1ccccc1,108.4,8.4,96.0,50.2*,-3.1,0.0
Cc1cc2c(cc1C)C(c1cccc(F)c1)CC(=O)N2 (stereo unspecified),100.9,-1.0,102.0,-0.3,10.6,-3.9
Nc1ccc(CCNc2ncnc3c2ncn3[C@@H]2O[C@H](CO)[C@@H](O)[C@H]2O)cc1,108.2,14.7,89.0,17.9,-4.9,5.7
Cc1ccc(-c2cc(C(=O)Nc3ccccc3C)c3ccccc3n2)o1,98.0,-5.8,103.0,-8.1,-8.8,nt
COC(=O)COc1ccc(NC(=O)C(c2ccccc2)c2ccccc2)cc1,104.0,-10.2,102.0,49.9*,9.6,13.6
CCCCc1nnc(NC(=O)Cc2ccc(OC)c(S(=O)(=O)N3CCOCC3)c2)s1,103.1,-2.7,98.0,-13.0,12.1,nt
CC(C)[C@H](NC(=O)c1ccccc1F)C(=O)NCc1ccc(S(N)(=O)=O)cc1,103.3,0.0,104.0,13.4,-5.6,nt
CCc1ccc(S(=O)(=O)/N=C2\C=C(NS(=O)(=O)c3ccccc3)C(=O)c3ccccc32)cc1,nt,-7.3,95.0,nt,-7.6,nt
O=[N+]([O-])c1ccc(CCn2ccnc2)cc1,100.2,-9.7,96.0,40.9,-2.4,-5.3
CCOC(=O)n1c2ccccc2c(=O)n1CCO,nt,nt,103.0,nt,-4.7,nt
COc1ccc2nc(NC(=O)c3ccccc3C(=O)O)sc2c1,94.8,3.4,94.0,5.6,9.3,nt
CCCCCCNC1=NCCS1,110.1,-14.6,97.0,52.6*,10.2,-1.6
Cc1ccc(S(=O)(=O)N(C)C)cc1NC(=O)c1cc(S(=O)(=O)N2CCCCC2)ccc1N1CCOCC1,nt,nt,78.0,nt,-2.6,0.0
CCOC(=O)CSc1nnc(CNC(=O)c2ccc(S(=O)(=O)N3CCCC3)cc2)n1C,116.4,-8.8,100.0,13.5,10.3,nt
CCN(C[C@H]1N[C@@](CC)(C(=O)OC)[C@H]2C(=O)N(Cc3ccccc3)C(=O)[C@@H]12)C(=O)c1ccccc1,98.3,nt,102.0,-7.6,12.1,nt
COc1ccc(C)cc1NC(=O)c1cc(S(=O)(=O)N2CCCCC2)ccc1N1CCOCC1,94.6,nt,95.0,14.3,-9.5,-4.9
O=C(/C=C/c1ccccc1[N+](=O)[O-])NCCCn1ccnc1,139.4,-10.3,95.0,61.5*,0.7,-4.9
O=C(O)c1ccc2c(c1)C(=O)N(c1cccc3ccccc13)C2=O,109.5,1.6,92.0,57.8*,-0.7,3.1
COc1ccccc1OCC(O)CN1CCN(CC(=O)Nc2c(C)cccc2C)CC1 (stereo unspecified),97.2,2.8,99.0,50.7*!,9.5,-51.2
CCOc1cc(CNCC(C)C)cc(Cl)c1OCc1ccccc1,86.2,0.0,86.0,25.5,19.5,nt
O=C(Cn1c(=O)oc2ccccc21)N1CCCC1,76.7,3.9,102.0,0.7,-1.8,-3.0
CCC(=O)Nc1nnc(-c2ccc(Cl)s2)o1,95.2,0.2,103.0,45.3,1.3,-0.4
SMILES,Yeast superoxide,Platelet DG rel,ABCB6 inh 2,VLA-4 inh,SKN-1 block,VLA-4 mod pick
COc1ccc(C2C3=C(CC(C)(C)CC3=O)Oc3ncn(CCCn4ccnc4)c(=N)c32)cc1 (stereo unspecified),103.9,19.0,107.0,90.0*,-8.4,8.2
CCN(C[C@H]1N[C@@](Cc2ccccc2)(C(=O)OC)[C@H]2C(=O)N(Cc3ccccc3)C(=O)[C@@H]12)C(=O)c1ccccc1,110.2,nt,99.0,49.9*,-7.2,4.4
COc1ccc(OCC(=O)NCCCCCCNC(=O)COc2ccc(OC)cc2)cc1,87.0,16.8,88.0,-18.7,-0.5,nt
O=C(Nc1nc(-c2nc3ccccc3s2)cs1)c1ccco1,111.7,8.0,99.0,78.2*,9.3,3.5
Cc1cc(NS(=O)(=O)c2ccccc2)ccc1NS(=O)(=O)c1ccccc1,nt,nt,100.0,nt,6.0,nt
CC(C)(C)NC(=O)C(c1ccccc1F)n1c(=O)c(-c2ccccc2)nc2ccccc21 (stereo unspecified),nt,nt,nt,nt,11.1,nt
CCC(=O)Nc1ccc(/C(C)=N\NC(=O)c2ccc(C)s2)cc1,101.1,1.6,90.0,2.4,5.1,nt
CCSc1ncc(/C=N/Nc2ccc(Cl)cc2)n1C,107.6,4.3,97.0,-4.4,-8.9,nt
Cc1ccc2oc(=O)n(CC(=O)N3CCOCC3)c2c1,99.1,-6.7,101.0,2.0,-2.2,0.6
COc1ccc(OC)c(/C=N/c2c(-c3ccc(O)c(OC)c3)nc3ccccn23)c1,91.0,-0.2,368.0,50.6*,-2.3,5.4
O=C(Nc1ccc(OC(F)F)cc1)c1cc(S(=O)(=O)N2CCCCC2)ccc1N1CCOCC1,100.8,nt,95.0,17.9,-3.9,9.0
CC(=O)c1ccc(N2CCN(C(=S)Nc3ccc(Oc4ccccc4)cc3)CC2)cc1,94.8,-5.1,89.0,-2.8,25.7,nt
COC(=O)c1c(C)[nH]c(C(=O)C(C)OC(=O)C2CC2C)c1C (stereo unspecified),93.8,nt,95.0,-14.9,4.3,-6.8
COc1ccc(C)cc1S(=O)(=O)Nc1cccc(C)c1,118.7,-0.6,96.0,-2.9,0.4,2.9
Nc1ccc(S(=O)(=O)c2ccccc2)nc1,95.9,-5.8,101.0,43.6,4.5,-10.2
Cc1ccc(NC(=O)Nc2c(Cl)cccc2Cl)cn1,112.0,-4.6,78.0,-4.4,-3.4,0.0
CCn1c2ccccc2c2cc(NC(=O)N3CCCCC3)ccc21,nt,nt,93.0,nt,12.1,nt
Cc1c(N(C(=O)c2cc(=O)[nH]c3ccccc23)C(C)C)c(=O)n(-c2ccccc2)n1C,97.7,-6.5,100.0,10.5,-7.3,0.0
CCOC(=O)c1[nH]c(C)c(C(=O)OCC(=O)N2CCCCC2C)c1C (stereo unspecified),85.4,-2.6,102.0,61.2*,23.0,15.7
N/C(=N\OC(=O)c1cccc(F)c1)c1ccccn1,112.5,6.5,103.0,7.1,2.4,nt
COC(=O)[C@]12CCCCC=C1N(Cc1cccc3ccccc13)C(=O)[C@H](CC(=O)NCCC(C)C)C2,nt,nt,94.0,nt,0.8,nt
